Out of some 5,500 compounds screened, about 2,000 (36%) were called active. Not shown: some 18% with an inconclusive outcome. No stated cut-off is given here; in the data, active means normalized growth mostly below about 0.91 (no sharp cut-off); inconclusive means no clear call, values can overlap the other calls; inactive means mostly above about 0.92. The list shows a part of the results.
Experiment: chemical genetic growth profiling, strain panel (AID 1159580);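 further: tested at 20 µM; growth read once vehicle control cultures reached saturation at 30 °C; 1 = growth at the plate median or of vehicle wells; lower values mean less growth of the strain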
Settings: growth OD

Measured: normalized growth

CCCCN1CCCCC1C(=O)Nc1c(C)cccc1C (configuration not stated)
inactive: S. cerevisiae deletion strains, locus YJR075W, strain HOC1, hits give low values 1 | S. cerevisiae deletion strains, locus YKL009W, strain mrt4, hits give low values 1.01 | S. cerevisiae deletion strains, locus YKL068W, hits give low values 0.991 | S. cerevisiae deletion strains, locus YKL085W, strain MDH1 (second series), hits give low values 1 | S. cerevisiae deletion strains, locus YKL085W, strain MDH1, hits give low values 1 | S. cerevisiae deletion strains, locus YKL160W, strain elf1, hits give low values 0.992 | S. cerevisiae deletion strains, locus YKL190W, strain CNB1, hits give low values 1.01 | S. cerevisiae deletion strains, locus YKR001C, strain vps1, hits give low values 1.01 | S. cerevisiae deletion strains, locus YKR026C, strain gcn3, hits give low values 0.997 | S. cerevisiae deletion strains, locus YKR091W, strain srl3, hits give low values 0.982 | S. cerevisiae deletion strains, locus YLL001W, strain dnm1, hits give low values 0.991 | S. cerevisiae deletion strains, locus YLL026W, hits give low values 0.998 | S. cerevisiae deletion strains, locus YLL041C, strain sdh2, hits give low values 0.991 | S. cerevisiae deletion strains, locus YLR027C, strain aat2, hits give low values 0.991 | S. cerevisiae deletion strains, locus YLR039C, strain RIC1, hits give low values 1.01 | S. cerevisiae deletion strains, locus YLR058C, strain SHM2, hits give low values 1.01 | S. cerevisiae deletion strains, locus YLR102C, strain apc9, hits give low values 0.994 | S. cerevisiae deletion strains, locus YLR113W, strain HOG1, hits give low values 0.991 | S. cerevisiae deletion strains, locus YLR221C, strain rsa3, hits give low values 0.996 | S. cerevisiae deletion strains, locus YLR258W, strain gsy2, hits give low values 0.992 | S. cerevisiae deletion strains, locus YLR262C, strain YPT6 (second series), hits give low values 0.998 | S. cerevisiae deletion strains, locus YLR262C, strain YPT6, hits give low values 1.06 | S. cerevisiae deletion strains, locus YLR268W, strain sec22, hits give low values 0.943 | S. cerevisiae deletion strains, locus YLR320W, strain mms22, hits give low values 1.01 | S. cerevisiae deletion strains, locus YLR330W, strain CHS5, hits give low values 1.01 | S. cerevisiae deletion strains, locus YLR342W, strain FKS1 (second series), hits give low values 1.03 | S. cerevisiae deletion strains, locus YLR342W, strain FKS1, hits give low values 0.973 | S. cerevisiae deletion strains, locus YLR357W, strain rsc2, hits give low values 0.982 | S. cerevisiae deletion strains, locus YLR370C, strain arc18, hits give low values 0.998 | S. cerevisiae deletion strains, locus YLR371W, strain rom2, hits give low values 0.99 | S. cerevisiae deletion strains, locus YLR384C, strain iki3, hits give low values 0.997 | S. cerevisiae deletion strains, locus YLR418C, strain cdc73, hits give low values 0.993 | S. cerevisiae deletion strains, locus YML016C, strain PPZ1, hits give low values 1.02 | S. cerevisiae deletion strains, locus YML032C, strain rad52, hits give low values 0.982 | S. cerevisiae deletion strains, locus YML120C, strain ndi1, hits give low values 0.973 | S. cerevisiae deletion strains, locus YML124C, strain tub3, hits give low values 0.993 | S. cerevisiae deletion strains, locus YMR058W, strain fet3, hits give low values 0.979 | S. cerevisiae deletion strains, locus YMR078C, strain ctf18, hits give low values 0.99 | S. cerevisiae deletion strains, locus YMR125W, strain sto1, hits give low values 0.982 | S. cerevisiae deletion strains, locus YMR129W, hits give low values 0.992 | S. cerevisiae deletion strains, locus YMR205C, strain PFK2, hits give low values 1.01 | S. cerevisiae deletion strains, locus YMR223W, strain ubp8, hits give low values 1.01 | S. cerevisiae deletion strains, locus YMR231W, strain pep5, hits give low values 0.996 | S. cerevisiae deletion strains, locus YMR263W, strain SAP30, hits give low values 1.01 | S. cerevisiae deletion strains, locus YMR307W, strain GAS1, hits give low values 1.05 | S. cerevisiae deletion strains, locus YNL067W, strain RPL9B, hits give low values 1.01 | S. cerevisiae deletion strains, locus YNL071W, strain lat1, hits give low values 0.984 | S. cerevisiae deletion strains, locus YNL128W, strain TEP1, hits give low values 1.02 | S. cerevisiae deletion strains, locus YNL153C, strain GIM3, hits give low values 1.01 | S. cerevisiae deletion strains, locus YNL183C, strain NPR1, hits give low values 0.948 | S. cerevisiae deletion strains, locus YNL209W, strain ssb2, hits give low values 0.976 | S. cerevisiae deletion strains, locus YNL233W, strain BNI4, hits give low values 1 | S. cerevisiae deletion strains, locus YNL248C, strain rpa49, hits give low values 0.959 | S. cerevisiae deletion strains, locus YNL250W, strain rad50, hits give low values 1 | S. cerevisiae deletion strains, locus YNL271C, strain bni1, hits give low values 0.985 | S. cerevisiae deletion strains, locus YNL298W, strain CLA4, hits give low values 1 | S. cerevisiae deletion strains, locus YNL307C, strain MCK1, hits give low values 0.993 | S. cerevisiae deletion strains, locus YNL322C, strain KRE1 (second series), hits give low values 0.986 | S. cerevisiae deletion strains, locus YNL322C, strain KRE1, hits give low values 1.01 | S. cerevisiae deletion strains, locus YNR049C, strain mso1, hits give low values 0.993 | S. cerevisiae deletion strains, locus YNR052C, strain pop2, hits give low values 0.99 | S. cerevisiae deletion strains, locus YOL006C, strain TOP1, hits give low values 1.02 | S. cerevisiae deletion strains, locus YOL012C, strain htz1 0.897 | S. cerevisiae deletion strains, locus YOL147C, strain pex11, hits give low values 0.987 | S. cerevisiae deletion strains, locus YOR001W, strain rrp6, hits give low values 0.991 | S. cerevisiae deletion strains, locus YOR061W, strain CKA2, hits give low values 1.02 | S. cerevisiae deletion strains, locus YOR069W, strain VPS5, hits give low values 1.01 | S. cerevisiae deletion strains, locus YOR070C, strain gyp1, hits give low values 0.996 | S. cerevisiae deletion strains, locus YOR080W, strain dia2, hits give low values 0.979 | S. cerevisiae deletion strains, locus YOR083W, strain WHI5, hits give low values 1 | S. cerevisiae deletion strains, locus YOR106W, strain vam3, hits give low values 0.969 | S. cerevisiae deletion strains, locus YOR136W, strain idh2, hits give low values 0.993 | S. cerevisiae deletion strains, locus YOR144C, strain elg1, hits give low values 0.993 | S. cerevisiae deletion strains, locus YOR184W, strain ser1, hits give low values 0.986 | S. cerevisiae deletion strains, locus YOR231W, strain MKK1, hits give low values 0.974 | S. cerevisiae deletion strains, locus YOR265W, strain rbl2, hits give low values 0.987 | S. cerevisiae deletion strains, locus YOR270C, strain vph1, hits give low values 0.985 | S. cerevisiae deletion strains, locus YOR290C, strain snf2, hits give low values 0.977 | S. cerevisiae deletion strains, locus YOR316C, strain cot1, hits give low values 0.989 | S. cerevisiae deletion strains, locus YPL051W, strain arl3, hits give low values 0.998 | S. cerevisiae deletion strains, locus YPL055C, strain LGE1, hits give low values 1.03 | S. cerevisiae deletion strains, locus YPL078C, strain atp4, hits give low values 0.978 | S. cerevisiae deletion strains, locus YPL106C, strain sse1, hits give low values 0.962 | S. cerevisiae deletion strains, locus YPL240C, strain hsp82, hits give low values 0.982 | S. cerevisiae deletion strains, locus YPL241C, strain CIN2, hits give low values 1.01 | S. cerevisiae deletion strains, locus YPL256C, strain CLN2, hits give low values 0.958 | S. cerevisiae deletion strains, locus YPR119W, strain clb2, hits give low values 0.987 | S. cerevisiae deletion strains, locus YPR141C, strain kar3, hits give low values 0.985 | S. cerevisiae deletion strains, locus YPR163C, strain tif3, hits give low values 0.992 | S. cerevisiae deletion strains, locus YPR167C, strain met16, hits give low values 0.991 | S. cerevisiae deletion strains, strain wtn01, hits give low values 0.98 | S. cerevisiae strains, strain wild type, hits give low values 1.02

Reference: PubChem BioAssay AID1159580 (chemical genetic matrix, 2015)
